Assay outcomes (PubChem BioAssay)
HT1080 IDH1KD tx – qHTS for induction of synthetic lethality in tumor cells producing 2HG: qHTS for the HT-1080-IDH1KD cell line; HT-1080 IDH1 knockdown viability, ATP luminescence, 48 h; Potency, µM (series often up to 46.1 µM), inactives show at the highest dose activity, negative = toxicity, usual class: cytotoxic; 2% of 360,000 active; AID 686971, 2013;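 note: 0% = DMSO wells and -100% = cell-free medium wells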
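Assay cells: HT-1080 with IDH1 knockdown, 750 per well, RPMI/5% FBS. Exposure: 48 h at 37 °C following 2 h pre-incubation. Read: CellTiter-Glo luminescence; fitted concentration-response, curve class assigned.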
HT1080NT lethal – qHTS for induction of synthetic lethality in tumor cells producing 2HG: qHTS for the HT-1080-NT fibrosarcoma cell line. HT-1080-NT fibrosarcoma viability, CellTiter-Glo ATP luminescence, 48 h. Potency, µM (top dose mostly 46.1 µM), inactives show at the top dose activity, negative = less viability, most hits filed as cytotoxic. 1.6% of 360,000 active. AID 686970, 2013;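 note: NT is the 2HG producing partner of a matched IDH1 knockdown line; 0% = DMSO-treated cells and -100% = media-only wells without cells; nearly all actives have a fitted effect of over 55% in size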
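Read-out is CellTiter-Glo luminescence after 10 minutes at room temperature, following 48 hours' compound treatment of HT-1080-NT cells (750 cells/well, RPMI, 5% FBS, 37 degrees C).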
SW480 rerep – A quantitative high throughput screen for small molecules that induce DNA re-replication in SW480 colon adenocarcinoma cells; SW480 DNA re-replication, Hoechst DNA content imaging, 48 h; 1.8% of 340,000 active; Potency, µM (highest dose often 46.1 µM), without a hit: top-dose re-replication activation, actives largely listed as activators; note: % of control where 0% means no effect; nearly all actives have a fitted effect of over 55% in size
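Treated cells incubate 48 hr (37 C, 5% CO2), are stained 40 min with Hoechst, and nuclear fluorescence is enumerated; a rise in nuclei with high DNA signal marks re-replication.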
MCF10A rerep – A quantitative high throughput screen for small molecules that induce DNA re-replication in MCF 10a normal breast cells; MCF 10A DNA re-replication, Hoechst nuclear intensity, 48 h; Potency, µM (titrated, usually from 46.1 µM), for the others: top-dose activity, positive = re-replication, hits mostly activators; 2.9% of 350,000 active; AID 624296, 2012; note: % of control where 0% means no effect; nearly all actives have a fitted effect of over 50% in size
KB-V1 cytotox – qHTS assay for MDR1-selective chemotherapeutics: Primary screen using the drug-selected MDR subline cells KB-V1; KB-V1 MDR cells viability, CellTiter-Glo, 72 h; Potency, µM (doses to about 46.1 µM), hits mostly cytotoxic; 3.4% of 400,000 active; AID 1347076, 2019; note: % is set by controls: 0 for no effect and ±100 for the full control effect; nearly all actives have a fitted effect of over 60% in size
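Potencies derive from concentration-effect curves fitted to normalized luminescence (CellTiter-Glo) of KB-V1 cells treated for 72 h at 37 degrees C in phenol-red-free DMEM containing 10% FBS.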
KB-3-1 tox – qHTS assay for MDR1-selective chemotherapeutics: Primary screen using the parental adenocarcinoma cell KB-3-1; KB-3-1 viability, CellTiter-Glo ATP luminescence, 72 h; 1.4% of 400,000 active; Potency, µM (doses to about 46.1 µM), hits mostly cytotoxic; note: % is set by controls: 0 for no effect and ±100 for the full control effect; nearly all actives have a fitted effect of over 60% in size
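KB-3-1 cells, DMEM (no phenol red) + 10% FBS; compound by pin transfer, 72 h, 37 °C. Readout: CellTiter-Glo luminescence after 10 min. Data normalized, curve-fitted.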
An asterisk follows results filed as active; i = inactive; u = inconclusive; x = no result given; ! = a repeat was not active; [ ] = dose if it differs, or a comment. Only some compounds are listed: those with a hit (about 7.9% of all), similar ones and a draw of the others. Calls come from the whole dose curve; as a rule, active = well fitted curve in the direction sought with a large enough effect; inconclusive = small, poorly fitted or top-dose-only effect, or another doubt; inactive = no such curve, though single readings can be large; an effect the other way counts as inactive or inconclusive. Potency is the fitted concentration of half-maximal effect.

SMILES	HT1080 IDH1KD tx	HT1080NT lethal	SW480 rerep	MCF10A rerep	KB-V1 cytotox	KB-3-1 tox
Cc1ccc(C)c(OCCC(=O)Nc2cccc(S(=O)(=O)NC3=NCCCCC3)c2)c1	-9%	3%	2%	u	i	i
COc1ccc[n+](CC(=O)c2ccc(F)cc2)c1	x	x	x	x	i	u
Cc1cc(N2C3CCC2CC(O)(c2ccc(F)cc2)C3)nc(-c2ccccc2)n1 (configuration not stated)	-4%[9.24 µM]	14µM*	0%	1%	i	i
COCOCCn1cc(CN2CCS(=O)(=O)N(Cc3ccc(-c4ccc(OC)nc4)cc3)C(C(C)C)C2=O)nn1 (configuration not stated)	-10%	-11%	x	x	i	i
CCc1nn2c(=O)cc(COC(=O)c3ccc(SC)cc3OC)nc2s1	14%	10%	-6%	-6%	10µM*	i
Clc1ccc(-c2ccc(/C=N/Nc3cc(N4CCOCC4)nc(N4CCOCC4)n3)o2)cc1	u	u	13µM*	u	u	u
CCS(=O)(=O)N1CC(=O)N(c2cc(Cl)ccc2C)C(C)(C(=O)NC2CCCCCC2)C1 (configuration not stated)	x	x	x	x	i	i
O=C1C=C(Nc2ccccc2)c2ccccc2C1=O	5.2µM*	u	2.6µM*	5.8µM*	u	5.8µM*
COc1ccc(C2=NC(c3ccncc3)=Nc3ccc(OC)cc3N2)cc1	x	x	x	x	i	i
COc1ccc(-n2nc(C#N)c(Cl)cc2=O)cc1	13µM*	7.3µM*	u	0.73µM*	i	u
COc1ccc(OC)c(NC(=O)c2cnc(N3CCCCC3)c3ccccc23)c1	x	x	x	x	i	i
COc1ccc(Cl)cc1NC(=O)NC(C)c1ccncc1 (configuration not stated)	4%	-27%	0%	u	18µM*	i
Cc1ccccc1OCc1n(CC(=O)OC2CC(C)CCC2C(C)C)c2ccccc2[n+]1C (configuration not stated)	7.3µM*	16µM*	u	1.8µM*!	i	u
Cc1ccc(NC(=O)c2c(C)nc3ccccn23)cc1C	3%	10%	2%	0%	i	i
COc1cc(OC)c2c(-c3cccc(-c4ccc(F)c(Cl)c4)c3)cc(=O)oc2c1	16µM*	u	u	4.6µM*	u	u
Cc1cc(=O)[nH]c(SCCc2ccccc2)n1	6%	7%	-3%	-3%	12µM*	16µM*
Cc1[nH]nc2c1C(C1CC=CCC1)C(C#N)=C(N)O2 (configuration not stated)	u	u	u	u	i	u
COc1ccc(NS(=O)(=O)c2cc(C(=O)N3CCN(C/C=C/c4ccccc4)CC3)ccc2C)cc1	-12%	-8%	-1%	11%	5.8µM*	18µM*
c1c[nH]c(C2CCN(c3ncc(-c4ccc5c(c4)OCCCO5)s3)CC2)n1	x	x	x	x	i	i
Clc1ccc(-c2nnc(Sc3nc4ccccc4o3)c3ccccc23)cc1	11µM*	11µM*	-4%	u	i	u
Cc1nn(CC(C)C)c(Cl)c1C(=O)NCC1CCCO1 (configuration not stated)	9%	10%	x	x	i	i
CC(C)NC(=O)C1CCC(Cn2c(=O)c3sccc3n(CC(=O)Nc3ccccc3)c2=O)CC1 (configuration not stated)	x	x	x	x	i	i
O=C(Nc1ccc(N2CCCCCC2)cc1)c1ccccc1Cl	8.2µM*	12µM*	13µM*	6.5µM*	u	u
O=C(NCC1CCCO1)c1ccccc1NS(=O)(=O)c1cc([N+](=O)[O-])ccc1Cl (configuration not stated)	-7%	-11%	3%	6%	16µM*	u
C[C@@H](CN(C)C)CN1c2ccccc2Sc2ccccc21	x	x	-10%[20.6 µM]	-3%[20.6 µM]	x	x
SMILES	HT1080 IDH1KD tx	HT1080NT lethal	SW480 rerep	MCF10A rerep	KB-V1 cytotox	KB-3-1 tox
CCOC(=O)c1c(NC(=O)CN2CCN(C)CC2)sc(C(=O)Nc2ccccc2)c1C	23µM*	u	-17%	21%	i	i
Cc1ccc(-c2nnc3ccccc3c2C(=O)Nc2ccc(F)cc2)cc1	x	x	x	x	i	i
COc1cccc(CSc2nc3cc(OC)c(OC)cc3c3nc(CCn4nc(C)cc4C)nn23)c1	x	x	x	x	i	i
Cc1nnc(SCC(=O)NCc2ccc(N(C)C)cc2)c2nn(-c3ccccc3)c(C)c12	x	x	x	x	i	i
C=CCn1c(-c2cccn(Cc3cccc(Cl)c3)c2=O)n[nH]c1=S	-4%	-5%	-4%	6%	23µM*	i
COc1ccccc1CCNCc1ccc(OC)c(OCc2ccccc2)c1	u	u	u	2%	4.6µM*	u
Cc1cc(C)cc(C(=O)n2nc(C)c(S(=O)(=O)N3CCCCCC3)c2C)c1	x	x	x	x	i	i
CCc1cccc(NC(=O)COc2cc(=O)n(CC)c3ccccc23)c1	x	x	x	x	i	i
Cc1ccc2oc(-c3cccc(NC(=S)NC(=O)c4cccs4)c3)nc2c1	15%	13%	-5%	2%	i	i
CC(=O)N1CCc2cc(CNC(=O)Nc3ccc(Br)c(C)c3)ccc21	x	x	x	x	i	i
C[C@@H](C(=O)NCc1ccccn1)[C@H]1C[C@]1(C)[C@H](NC(=O)OCc1ccccc1)c1ccccc1	1%	-9%	-2%	21µM*	u	i
Cc1ccc([C@H]2C[C@@H](n3cc(C4CC4)nn3)[C@H](O)CN2CC2CCCCC2)cc1	-5%	-4%	x	x	u	21µM*
CCOc1ccc(NC(=O)Cn2ncc3c2-c2cc(C)ccc2OC3)cc1	x	x	x	x	i	i
COc1ccc(N(CC(=O)Nc2ccc3c(c2)OCCO3)S(=O)(=O)c2c(C)noc2C)cc1	u	-3%	18%	u	2.9µM*	u
O=C(Nc1ccc(CN2CCOCC2)cc1)c1ccc(-c2ccc(Br)cc2)o1	u	14µM*	u	u	21µM*	i
COc1cc2c(NC3CCN(C)CC3)nc(N3CCCN(C)CC3)nc2cc1OCCCCN(C)C	x	x	x	x	i	16µM*
Cc1ccc(Oc2cc(NC(=O)CCCn3nc([N+](=O)[O-])cc3C)cc([N+](=O)[O-])c2)cc1	-5%	-5%	0%	-1%	5.2µM*	i
